High-throughput results deposited in PubChem BioAssay by National Center for Advancing Translational Sciences (NCATS).
Shown are actives, neighbours in structure and some others; about 19% of the full set was active somewhere.
IL-1B inflam inh = inhibitors of inflammasome signaling (IL-1 beta secretion); activity change, % at 57.5 µM; AID 743279; 360,000 compounds, 4.7% hits; THP-1 LPS/ATP IL-1B secretion, AlphaLISA, 16 h; stronger effect = lower value; in the data active = activity change below about -50%; inconclusive = mostly about -30% to -49%
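Secreted IL-1B measured by AlphaLISA bead assay after 16 h compound exposure of THP-1 cells; compounds (final up to 57.5 uM) added 1 h before LPS (250 ng/mL) and ATP (1.25 mM) stimulation; lower signal means less secretion.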
TDP1 cell CPT = growth inhibition of DT40 Tdp1-/-;hTDP1 cells with camptothecin (screen for TDP1 inhibitors). chicken DT40 Tdp1-/-;hTDP1 cells + 20 nM CPT, ATP luminescence, 48 h. Potency, µM (titrated, usually from 46.2 µM), without a hit: at the top dose activity change, negative = growth inhibition, usual class: inhibitors. 420,000 compounds, 12% hits. AID 686979; also: potency is read from the fitted curve at half-maximal effect; nearly all actives have a fitted effect of over 55% in size
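Chicken DT40 Tdp1-/- cells stably complemented with human TDP1 were seeded at 400 cells/well in medium containing 20 nM camptothecin, exposed to pin-transferred compounds, and grown at 37 °C for at least 48 hr. Viability was read as ATP luminescence.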
HT1080-NT tox = kills 2HG-producing HT-1080-NT fibrosarcoma cells; Potency, µM (series often up to 46.1 µM), for the others: at the top dose activity, negative = less viability, hits mostly cytotoxic; AID 686970; 360,000 compounds, 1.6% hits; HT-1080-NT fibrosarcoma viability, CellTiter-Glo ATP luminescence, 48 h;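 also: NT is the 2HG producing partner of a matched IDH1 knockdown line; potency is read from the fitted curve at half-maximal effect; 0% = DMSO-treated cells and -100% = media-only wells without cells; nearly all actives have a fitted effect of over 55% in size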
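A 48-hour cytotoxicity screen used HT-1080-NT cells plated 2 hours before compound delivery. ATP-based CellTiter-Glo luminescence measured viability, normalized to DMSO and no-cell controls.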
TDP1 cell noCPT = qHTS for Inhibitors of human tyrosyl-DNA phosphodiesterase 1 (TDP1): qHTS in cells in absence of CPT | DT40 Tdp1-/- hTDP1 cells, no CPT, ATP luminescence, 48 h | Potency, µM (series often up to 46.2 µM), without a hit: at the top dose activity change, negative = growth inhibition, usual class: inhibitors | 420,000 compounds, 15% hits; also: potency is read from the fitted curve at half-maximal effect; nearly all actives have a fitted effect of over 55% in size
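Cells were dispensed at 400 per well, compounds added by pin tool, plates incubated ≥48 hr at 37 °C, then CellTiter-Glo added for 30 min at room temperature before luminescence reading. Line: DT40 Tdp1-/- complemented with hTDP1; camptothecin omitted.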
HT1080 IDH1KD tx = kills HT-1080 cells with IDH1 knockdown. Potency, µM (highest dose often 46.1 µM), without a hit: at the highest dose activity, negative = toxicity, actives largely listed as cytotoxic. HT-1080 IDH1 knockdown viability, ATP luminescence, 48 h. 360,000 compounds, 2% hits;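 also: potency is read from the fitted curve at half-maximal effect; 0% = DMSO wells and -100% = cell-free medium wells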
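Using the IDH1-knockdown HT-1080 line run in the same batch and compound series as the NT line, viability after 48 h at 37 °C was determined by CellTiter-Glo luminescence and expressed as % activity.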
* hit, by the source's call; i = inactive; ? = inconclusive; . = not tested or not shown; [ ] = another dose, or the depositor's remark. Unless noted, calls follow the shape of the dose curve; as a rule, active = well fitted curve in the direction sought with a large enough effect; inconclusive = small, poorly fitted or top-dose-only effect, or another doubt; inactive = no such curve, though single readings can be large; an effect the other way counts as inactive or inconclusive. Unless noted, % is scaled to controls: 0 for no effect and ±100 for the full control effect.

SMILES	IL-1B inflam inh	TDP1 cell CPT	HT1080-NT tox	TDP1 cell noCPT	HT1080 IDH1KD tx
OC(COc1c(F)cc(Br)cc1F)CN1CCN(c2ccc(F)cc2)CC1 (configuration not stated)	-19.9	?	-21.4%	18.4µM*	-2.5%[9.24 µM]
Cc1ccc(N(CC(=O)Nc2ccc(OC(F)(F)F)cc2)S(=O)(=O)c2c(C)noc2C)cc1	.	20.6µM*	.	18.4µM*	.
S=C(NCc1ccccn1)Nc1ccccc1	7.2	16.7%	12.5%	5.0%	10.0%
CC1CN(S(=O)(=O)c2cccc(C(=O)OC(C)C(=O)NC3CCCCC3C)c2)CC(C)O1 (configuration not stated)	i	-4.0%	-17.4%	-23.4%	-0.9%
CN(C)CC(C)(O)c1ccc2c(c1)CN(Cc1cnn(-c3ccccc3)c1)CCO2 (configuration not stated)	.	10.8%[9.04 µM]	.	-4.5%	.
O=C(c1ccco1)N1CCN(C2CN(CCc3ccccc3)S(=O)(=O)C2)CC1 (configuration not stated)	18.9	-27.4%	12.0%	?	21.7%
O=C(CCn1c(=O)c2sccc2n(CC(=O)NCc2ccco2)c1=O)NCc1ccccc1	-11.0	-11.3%	0.1µM*	-5.0%	-5.5%
CCCCOc1ccc(C(O)C(CN2CCOCC2)c2ccccc2)cc1 (configuration not stated)	11.0	-22.0%	6.0%	-15.2%	-8.6%
O=C(Nc1cccc(-n2cnnn2)c1)C1CCCN(Cc2cccc(C(F)(F)F)c2)C1 (configuration not stated)	i	13µM*	-7.9%	18.4µM*	0.0%
N#C/C(=C(/O)CN1CCCCC1)c1nc(-c2ccc(Cl)cc2)cs1	14.0	-14.9%	-0.1%	-7.7%	-7.0%[9.24 µM]
CCOC(=O)C1=C(COC(=O)CC(C)c2ccccc2)NC(=O)NC1C (configuration not stated)	2.5	4.7%	11.1%	-21.4%	1.9%
N#Cc1ccc(-c2ccc(OCC(O)CN3CCOCC3)cc2)cc1 (configuration not stated)	1.5	?	4.1%	-38.9%	2.1%
CCSc1nsc(NC(=O)Nc2ccccc2Cl)n1	-77.6*	?	?	14.6µM*	-17.6%
CCOC(=O)c1nnn(CC(=O)Nc2cc(F)ccc2F)c1C(=O)OCC	-73.2*	-11.4%	13.7%	-15.8%	7.6%
COCCN1CCn2c(nc3cc(NC(C)=O)ccc32)C1	14.9	10.4%	14.0%	7.9%	16.0%
COc1cccc(CN2CCN(C(=O)c3cc(-c4ccccn4)nc4ccc(Cl)cc34)CC2)c1	54.2	?	-19.4%	18.4µM*	-1.2%
Cc1ccccc1-c1cc(C(=O)Nc2sc(C(=O)OC(C)C)c(C)c2C#N)c2ccccc2n1	-26.6	23.1µM*	?	20.6µM*	?
Cc1ccc(Cc2c(-c3ccc(F)cc3)nc3c(C)cc(Br)cn23)cc1	54.6	20.6µM*	?	16.4µM*	?
O=C(C1CCCCC1)N(Cc1cccnc1)c1nc2c(F)cc(F)cc2s1	.	20.6µM*	.	14.6µM*	.
COc1cc(OC)cc(-c2nc(-c3ccc(Br)cc3)no2)c1	-13.9	-5.6%	13.1%	-18.6%	-6.7%
CC(=O)N1CCCc2cc(S(=O)(=O)N3CCCC(C(=O)Nc4ccc(C)c(C)c4)C3)ccc21 (configuration not stated)	.	-17.3%	.	-10.6%	.
Cc1cc2ncn(C(=O)c3c(-c4ccccc4Cl)noc3C)c2cc1C	37.0	-21.8%	-1.2%	-27.0%	-12.1%
Cc1ccc(OCC(=O)Nc2cccc(-c3nnc(-c4ccccc4)o3)c2)c(C)c1	36.4	11.6µM*	?	11.6µM*	?
COc1cccc(CN(C)C(=O)c2cnn(-c3ncc4c(n3)-c3ccccc3CCC4)c2C)c1	.	18.4µM*	.	23.1µM*	.
COc1cccc(CNC(=O)c2sc3nc[nH]c(=O)c3c2C)c1	.	?	.	-22.3%	.
SMILES	IL-1B inflam inh	TDP1 cell CPT	HT1080-NT tox	TDP1 cell noCPT	HT1080 IDH1KD tx
CCN(CC)C(=O)[C@H]1C[C@H](CC(=O)NCCC2=CCCCC2)C(=O)N2CCc3c([nH]c4cc(CCC(=O)N(C)C)ccc34)[C@]12C	-9.5	?	6.8%	?	10.0%
CC(C)C[C@@H](CNCC(=O)[C@H](CC(=O)O)NC(=O)c1[nH]cnc1C(=O)N[C@H](CN)CC(C)C)NC(=O)c1nc[nH]c1C(=O)N[C@@H](Cc1ccccc1)C(=O)O	4.9	-1.7%	13.1%	4.4%	13.8%
Cc1noc(C)c1NC(=O)N(C)C[C@H]1Oc2ccc(NC(=O)CCN3CCOCC3)cc2C(=O)N([C@H](C)CO)C[C@@H]1C	16.9	-3.6%	12.9%	0.3%	23.2%
COc1ccc2cc1Oc1ccc(cc1)C[C@H]1c3c(cc4c(c3Oc3cc5c(cc3OC)CCN(C)[C@@H]5C2)OCO4)CCN1C	?	6.51µM*	16.4µM*	5.8µM*	20.6µM*
Nc1nc(SCC(=O)Nc2ccccc2)nc2nc3c(cc12)CCCC3	-51.9*	-22.4%	?	13µM*	?
Cc1ccc(C23CC4CC(CC(CN)(C4)C2)C3)cc1	-94.6*	6.51µM*	18.4µM*	10.3µM*	?
CC1CCCN(C(=O)C(=O)Nc2ccc3nc4n(c(=O)c3c2)CCCCC4)C1 (configuration not stated)	6.8	-20.5%	9.9%	-29.3%	-1.6%
COCCN(C(=O)CSc1nnc(-c2ccccc2C)n1C)c1c(N)n(Cc2ccccc2)c(=O)[nH]c1=O	13.1	15.7%	1.8%	11.1%	4.4%
CSc1ncc(CN2CCc3c([nH]c4ccccc34)C2C(C)(C)C)cn1 (configuration not stated)	5.9	?	0.4%	23.1µM*	2.3%
Cc1ccc(CN(Cc2ccco2)C(=O)COc2cccc(C)c2C)o1	.	16.4µM*	.	18.4µM*	.
COCc1c(C(=O)N2CCN(c3ccccc3C)CC2)oc2ccccc12	6.5	20.6µM*	-4.9%	?	5.8%
CCC(C)[C@H](NC(=O)N1CC(=O)Nc2ccccc21)C(=O)N[C@@H](Cc1c[nH]c2ccccc12)C(=O)O (some centres not stated)	26.3	-7.8%	-0.1%	-5.5%	3.3%
Cc1ccc(/C=C2\C(=O)ON=C2c2ccccc2)o1	0.4	-8.2%	5.9%	0.0%	8.6%
COc1ccc(C(=O)N[C@H](C(=O)Nc2cccc(S(=O)(=O)N3CCOCC3)c2)C(C)C)cc1	?	-27.8%	-2.6%	18.4µM*	-5.0%
O=C(CCc1c[nH]c2ccccc12)NCCc1ccc(Cl)cc1	?	3.5%	-22.8%	-6.0%	-16.2%
CC1(C)CC(=O)C2=C(C1)NC(Nc1nc3ccccc3o1)=NC21CCCC1	64.2	?	11.1%	-26.1%	11.9%
